The campaign covered roughly 5,500 compounds. About 2,000 (36%) were called active. Inconclusive results (about 18%) are left out. This is one part of the list. A number with no mark means an inactive call. No stated cut-off is given here; in the data, active means normalized growth mostly below about 0.91 (no sharp cut-off); inconclusive means no clear call, values can overlap the other calls; inactive means mostly above about 0.92.
Test: chemical genetic growth profiling, strain panel (AID 1159580);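 further: tested at 20 µM; growth read once vehicle control cultures reached saturation at 30 °C; 1 = growth at the plate median or of vehicle wells; lower values mean less growth of the strain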
Conditions: S. cerevisiae deletion strains, growth OD
[1] = locus YAR019C, strain CDC15, hits give low values
[2] = locus YBL105C, strain PKC1, hits give low values
[3] = locus YBR135W, strain CKS1, hits give low values
[4] = locus YBR136W, strain MEC1, hits give low values
[5] = locus YBR160W, strain CDC28, hits give low values
[6] = locus YDL017W, strain CDC7, hits give low values
[7] = locus YDL028C, strain MPS1, hits give low values
[8] = locus YDL101C, strain DUN1, hits give low values
[9] = locus YDL108W, strain KIN28, hits give low values
[10] = locus YDL132W, strain cdc53, hits give low values
[11] = locus YDL214C, strain PRR2, hits give low values
[12] = locus YDR052C, strain DBF4, hits give low values
[13] = locus YDR054C, strain cdc34, hits give low values
[14] = locus YDR226W, strain ADK1, hits give low values
[15] = locus YDR477W, strain SNF1, hits give low values
[16] = locus YER123W, strain YCK3, hits give low values
[17] = locus YER133W, strain GLC7, hits give low values
[18] = locus YFL009W, strain cdc4, hits give low values
[19] = locus YFL029C, strain CAK1, hits give low values
[20] = locus YFR003C, strain YPI1, hits give low values
[21] = locus YFR019W, strain FAB1, hits give low values
[22] = locus YFR028C, strain CDC14, hits give low values
[23] = locus YGR040W, strain KSS1, hits give low values
[24] = locus YGR052W, strain FMP48, hits give low values
[25] = locus YGR092W, strain DBF2, hits give low values
[26] = locus YHR030C, strain SLT2, hits give low values
[27] = locus YHR079C, strain IRE1, hits give low values
[28] = locus YHR082C, strain KSP1, hits give low values
[29] = locus YHR205W, strain SCH9, hits give low values
[30] = locus YIL147C, strain SLN1, hits give low values
[31] = locus YJL095W, strain BCK1, hits give low values
[32] = locus YJL128C, strain PBS2, hits give low values
[33] = locus YJL157C, strain FAR1, hits give low values
[34] = locus YJR016C, strain ILV3, hits give low values
[35] = locus YJR066W, strain TOR1 (second series), hits give low values
[36] = locus YJR066W, strain TOR1, hits give low values
[37] = locus YKL048C, strain ELM1, hits give low values
[38] = locus YKL067W, strain YNK1, hits give low values
[39] = locus YKL101W, strain HSL1, hits give low values
[40] = locus YKL193C, strain SDS22, hits give low values
[41] = locus YKL203C, strain TOR2, hits give low values
[42] = locus YLR113W, strain HOG1, hits give low values
[43] = locus YLR133W, strain CKI1, hits give low values
[44] = locus YLR403W, strain SFP1, hits give low values
[45] = locus YML070W, strain DAK1, hits give low values
[46] = locus YMR001C, strain CDC5, hits give low values
[47] = locus YMR205C, strain PFK2 (second series), hits give low values
[48] = locus YMR277W, strain FCP1, hits give low values
[49] = locus YNL006W, strain LST8, hits give low values
[50] = locus YNL020C, strain ARK1, hits give low values
[51] = locus YNL161W, strain CBK1, hits give low values
[52] = locus YNL183C, strain NPR1, hits give low values
[53] = locus YNL207W, strain RIO2, hits give low values
[54] = locus YNL222W, strain SSU72, hits give low values
[55] = locus YNL307C, strain MCK1 (second series), hits give low values
[56] = locus YOL078W, strain AVO1, hits give low values
[57] = locus YOL136C, strain PFK27, hits give low values
[58] = locus YOR061W, strain CKA2, hits give low values
[59] = locus YOR119C, strain RIO1, hits give low values
[60] = locus YOR231W, strain MKK1, hits give low values
[61] = locus YOR329C, strain SCD5, hits give low values
[62] = locus YPL031C, strain PHO85, hits give low values
[63] = locus YPL153C, strain RAD53, hits give low values
[64] = locus YPL204W, strain HRR25, hits give low values
[65] = locus YPL209C, strain IPL1, hits give low values
[66] = locus YPL256C, strain CLN2, hits give low values
[67] = locus YPR025C, strain CCL1, hits give low values
[68] = locus YPR106W, strain ISR1, hits give low values
[69] = locus YPR111W, strain DBF20, hits give low values
[70] = strain NNK1, hits give low values
[71] = strain TSCII, hits give low values

## CCOC(=O)C(NC(=O)c1cccc(Cl)c1)(Nc1nc2ccccc2s1)C(F)(F)F (stereo unspecified)
[1]
  normalized growth: 0.967
[2]
  normalized growth: 0.957
[3]
  normalized growth: 0.956
[4]
  normalized growth: 0.96
[5]
  normalized growth: 0.967
[6]
  normalized growth: 0.962
[7]
  normalized growth: 0.961
[8]
  normalized growth: 0.973
[9]
  normalized growth: 0.963
[10]
  normalized growth: 0.952
[11]
  normalized growth: 0.927
[12]
  normalized growth: 0.955
[13]
  normalized growth: 0.952
[14]
  normalized growth: 0.956
[15]
  normalized growth: 0.917
[16]
  normalized growth: 0.906
[17]
  normalized growth: 0.9
[18]
  normalized growth: 0.954
[19]
  normalized growth: 0.975
[20]
  normalized growth: 0.957
[21]
  normalized growth: 0.955
[22]
  normalized growth: 0.963
[23]
  normalized growth: 0.926
[24]
  normalized growth: 0.943
[25]
  normalized growth: 0.996
[26]
  normalized growth: 0.796 (active)
[27]
  normalized growth: 1
[28]
  normalized growth: 0.989
[29]
  normalized growth: 1.01
[30]
  normalized growth: 0.955
[31]
  normalized growth: 0.98
[32]
  normalized growth: 0.949
[33]
  normalized growth: 0.915
[34]
  normalized growth: 0.963
[35]
  normalized growth: 0.949
[36]
  normalized growth: 1.02
[37]
  normalized growth: 0.937
[38]
  normalized growth: 0.94
[39]
  normalized growth: 0.929
[40]
  normalized growth: 0.964
[41]
  normalized growth: 1.01
[42]
  normalized growth: 0.823 (active)
[43]
  normalized growth: 0.935
[44]
  normalized growth: 1.02
[45]
  normalized growth: 0.914
[46]
  normalized growth: 0.967
[47]
  normalized growth: 0.941
[48]
  normalized growth: 0.964
[49]
  normalized growth: 0.966
[50]
  normalized growth: 0.931
[51]
  normalized growth: 0.96
[52]
  normalized growth: 1.07
[53]
  normalized growth: 0.961
[54]
  normalized growth: 0.968
[55]
  normalized growth: 0.916
[56]
  normalized growth: 0.962
[57]
  normalized growth: 0.924
[58]
  normalized growth: 0.939
[59]
  normalized growth: 0.992
[60]
  normalized growth: 0.967
[61]
  normalized growth: 0.964
[62]
  normalized growth: 0.917
[63]
  normalized growth: 0.927
[64]
  normalized growth: 0.913
[65]
  normalized growth: 0.962
[66]
  normalized growth: 0.894
[67]
  normalized growth: 0.966
[68]
  normalized growth: 0.962
[69]
  normalized growth: 0.958
[70]
  normalized growth: 0.971
[71]
  normalized growth: 0.962

## CCOC(=O)C(O)(c1ccc(NC(=O)c2ccc(Cl)c(Cl)c2)cc1)C(F)(F)F (stereo unspecified)
[1]
  normalized growth: 0.998
[2]
  normalized growth: 0.988
[3]
  normalized growth: 1
[4]
  normalized growth: 0.989
[5]
  normalized growth: 0.996
[6]
  normalized growth: 0.997
[7]
  normalized growth: 0.993
[8]
  normalized growth: 0.994
[9]
  normalized growth: 0.997
[10]
  normalized growth: 0.997
[11]
  normalized growth: 0.874
[12]
  normalized growth: 0.996
[13]
  normalized growth: 0.991
[14]
  normalized growth: 0.992
[15]
  normalized growth: 0.92
[16]
  normalized growth: 0.859
[17]
  normalized growth: 0.926
[18]
  normalized growth: 0.99
[19]
  normalized growth: 0.992
[20]
  normalized growth: 0.999
[21]
  normalized growth: 0.933
[22]
  normalized growth: 1
[23]
  normalized growth: 0.915
[24]
  normalized growth: 0.979
[25]
  normalized growth: 0.892
[26]
  normalized growth: 0.962
[27]
  normalized growth: 0.953
[28]
  normalized growth: 0.967
[29]
  normalized growth: 0.928
[30]
  normalized growth: 0.986
[31]
  normalized growth: 1.01
[32]
  normalized growth: 0.946
[33]
  normalized growth: 0.913
[34]
  normalized growth: 0.988
[35]
  normalized growth: 0.914
[36]
  normalized growth: 0.994
[37]
  normalized growth: 0.953
[38]
  normalized growth: 0.935
[39]
  normalized growth: 0.901
[40]
  normalized growth: 1
[41]
  normalized growth: 0.994
[42]
  normalized growth: 0.977
[43]
  normalized growth: 0.939
[44]
  normalized growth: 0.94
[45]
  normalized growth: 0.886
[46]
  normalized growth: 0.997
[47]
  normalized growth: 0.941
[48]
  normalized growth: 1
[49]
  normalized growth: 0.986
[50]
  normalized growth: 0.919
[51]
  normalized growth: 0.99
[52]
  normalized growth: 1.02
[53]
  normalized growth: 0.992
[54]
  normalized growth: 0.994
[55]
  normalized growth: 0.91
[56]
  normalized growth: 1
[57]
  normalized growth: 0.895
[58]
  normalized growth: 0.911
[59]
  normalized growth: 0.957
[60]
  normalized growth: 0.977
[61]
  normalized growth: 1
[62]
  normalized growth: 0.896
[63]
  normalized growth: 0.912
[64]
  normalized growth: 0.922
[65]
  normalized growth: 0.996
[66]
  normalized growth: 0.976
[67]
  normalized growth: 1
[68]
  normalized growth: 0.988
[69]
  normalized growth: 0.986
[70]
  normalized growth: 0.987
[71]
  normalized growth: 0.993

## COc1ccccc1NC(=S)NCCc1ccc(OC)c(OC)c1
Locus YAL013W, strain DEP1, hits give low values
  normalized growth: 0.997
Locus YBR229C, strain ROT2, hits give low values
  normalized growth: 1
[8]
  normalized growth: 1.05
Locus YDR150W, strain NUM1, hits give low values
  normalized growth: 1.02
Locus YEL061C, strain CIN8, hits give low values
  normalized growth: 0.998
Locus YGR078C, strain PAC10, hits give low values
  normalized growth: 0.998
[26]
  normalized growth: 0.979
Locus YHR087W, strain rtc3, hits give low values
  normalized growth: 1.02
Locus YJR043C, strain POL32, hits give low values
  normalized growth: 0.982
Locus YJR075W, strain HOC1, hits give low values
  normalized growth: 0.991
Locus YLR039C, strain RIC1, hits give low values
  normalized growth: 0.91
Locus YLR058C, strain SHM2 (second series), hits give low values
  normalized growth: 0.99
Locus YLR085C, strain ARP6, hits give low values
  normalized growth: 0.942
Locus YLR262C, strain YPT6, hits give low values
  normalized growth: 0.954
Locus YML094W, strain GIM5, hits give low values
  normalized growth: 1.1
Locus YMR219W, strain ESC1, hits give low values
  normalized growth: 0.999
Locus YMR263W, strain SAP30, hits give low values
  normalized growth: 0.989
Locus YNL153C, strain GIM3, hits give low values
  normalized growth: 1.02
Locus YNL298W, strain CLA4 (second series), hits give low values
  normalized growth: 0.952
Locus YNL322C, strain KRE1, hits give low values
  normalized growth: 0.997
Locus YNR030W, strain Alg12, hits give low values
  normalized growth: 1.02
Locus YPL055C, strain LGE1, hits give low values
  normalized growth: 1.03
Locus YPL241C, strain CIN2, hits give low values
  normalized growth: 0.927
Locus YPR135W, strain CTF4, hits give low values
  normalized growth: 1.04

From PubChem BioAssay AID1159580 (chemical genetic matrix, 2015)
